The source of these data is PubChem BioAssay AID1987 (The Scripps Research Institute Molecular Screening Center, 2009).

SMILES strings stand for the structures. The whole screen tested about 320,000 compounds, of which about 560 (0.17%) were called active. The full list was thinned out, with actives kept by preference. Unmarked numbers belong to inactive results.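 How the source made its calls: active means inhibition above the campaign's mean inhibition across all tested compounds plus 3 SD (cut at about 9.5% in these data); inactive means the rest.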

The target in the test is Serine/threonine-protein phosphatase 5 (Homo sapiens) (UniProt P53041). As to the kind of experiment: PP5 phosphatase inhibitors, primary screen, biochemical, fluorescence (AID 1987).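 Further: 0% = DMSO only and 100% = 100 µM cantharidin control.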 The following applies: purified PP5c, OMFP substrate fluorescence; at 6.7 µM; hits give high values.
Sequence of Serine/threonine-protein phosphatase 5 (Homo sapiens) (P53041 whole entry, looked up): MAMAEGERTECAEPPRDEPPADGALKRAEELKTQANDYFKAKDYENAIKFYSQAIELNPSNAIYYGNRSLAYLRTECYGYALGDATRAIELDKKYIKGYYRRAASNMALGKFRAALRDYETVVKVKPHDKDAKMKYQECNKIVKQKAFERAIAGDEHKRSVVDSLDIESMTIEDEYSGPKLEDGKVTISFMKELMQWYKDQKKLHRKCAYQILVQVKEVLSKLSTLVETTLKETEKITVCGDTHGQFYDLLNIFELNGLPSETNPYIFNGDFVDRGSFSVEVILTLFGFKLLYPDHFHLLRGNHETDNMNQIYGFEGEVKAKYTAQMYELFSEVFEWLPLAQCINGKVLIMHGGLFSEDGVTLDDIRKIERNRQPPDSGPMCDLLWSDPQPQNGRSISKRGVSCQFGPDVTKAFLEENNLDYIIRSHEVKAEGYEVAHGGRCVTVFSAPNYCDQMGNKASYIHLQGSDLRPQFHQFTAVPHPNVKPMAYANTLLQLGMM
Consider `CC(C)(C)NC(=O)c1cccc(NC(=O)Cc2ccc(Br)cc2)c1`, for which the inhibition is 3.17%.
As for `COc1ccc2c(c1)C(=O)Nc1cc(Cl)ccc1N2`, the inhibition is -0.62%.
`CCN(C(=O)COc1ccc(C(=O)c2ccccc2)cc1)c1ccccc1`: the inhibition was 0.04%.
Turning to `CCC(C(=O)Nc1ncccn1)(C(F)(F)F)C(F)(F)F`, the inhibition is -2.46%.
In the case of `COc1ccc(NC(=O)C2C3CCC(O3)C2C(=O)O)cc1OC` (centres undefined) it was 76.2% (active); in that of `O=C(O)c1ccc(S(=O)(=O)N2CCC(Cc3ccccc3)CC2)cc1`, -3.11%; in that of `CC(C)OC(=O)c1sc2nc3c(cc2c1N)C(=O)CCC3`, -4.25%.
In the case of `O=C(NCCCN1CCOCC1)c1ccc2c(c1)N(Cc1cccc(F)c1)C(=O)c1ccccc1S2` it was -0.03%; in that of `C[C@@]12C(=O)N(c3cccc(Br)c3)C(=O)N1[C@H](c1ccc(Cl)cc1)[C@@H]1C(=O)N(C3CCCCC3)C(=O)[C@@H]12`, 9.7% (active).
As for `CN1CCN(CCCNC(=O)c2ccc(/C=C3\Oc4ccccc4N(Cc4ccc(Cl)cc4)C3=O)cc2)CC1`, the inhibition was 4.83%.
Regarding `C[C@H](NC(=O)c1[nH]cnc1C(=O)Nc1nccs1)c1ccccc1`, the inhibition was 1.13%.
Turning to `Cc1sc(NC(=O)C2C3CCC(O3)C2C(=O)O)c(C(=O)OC(C)C)c1-c1ccc(Cl)cc1` (centres undefined), the inhibition was 15.1% (active).
In the case of `CC(C)(C)c1cc[n+](-c2[nH]c(=O)sc2/C=N/N=C(\[O-])c2ccccc2)cc1` it was -0.11%.
For the compound `CN(CC(=O)NCc1ccc(Cl)cc1)S(=O)(=O)c1cccs1`, the inhibition was 3.27%.
In the case of `CC(C)c1ccc(/C=C/C(=O)NCCCN2CCOCC2)cc1` it was 0.61%; in that of `CCCCN(C(=O)c1ccc(OC(F)(F)F)cc1)c1c(N)n(CCC)c(=O)[nH]c1=O`, 2.07%.
On to `O=c1[nH]c(-c2ccccc2)c(-c2ccccc2)[nH]1`, for which the inhibition is 0.4%.
Take `O=C(C1=C[C@H](c2ccc(C(F)(F)F)cc2)C[C@H](OCc2ccc(CO)cc2)O1)N1CCN(Cc2ccccc2)CC1`: the inhibition was 9.64% (active).
For the compound `Cc1nc(NC(CC(C)C)C(=O)O)c2nc(C)oc2n1` (centres undefined), the inhibition is 11.7% (active).
Regarding `Cc1cc(C(=O)COc2ccc(Br)cc2F)c(C)n1C1CC1`, the inhibition was -1.78%.
Regarding `O=C(CSc1n[nH]c(=O)n1-c1ccccc1)Nc1ccccc1C(F)(F)F`, the inhibition is 1.79%.
As for `COc1cccc(CNC(=O)CCC2CCCN(C(=O)c3cc(C)[nH]n3)C2)c1` (centres undefined), the inhibition is -3.1%.
As to `COc1ccc(OC)c(C(=O)c2ccc(Cl)cc2)c1`, the inhibition is 1.9%.
On to `CC1(OC(=O)C2CCCC2)C(=O)C=C2C=C(c3ccc(C#N)cc3)OC=C2C1=O` (centres undefined), for which the inhibition was -1.54%.

Usually inhibition stands for the relative decrease from the control value, in per cent.
